An excerpt weighted towards active compounds, which were near 8.8% of everything screened.
KB-V1 MDR tox: qHTS assay for MDR1-selective chemotherapeutics: Primary screen using the drug-selected MDR subline cells KB-V1; KB-V1 MDR cells viability, CellTiter-Glo, 72 h; Potency, µM (highest dose often 46.1 µM), usual class: cytotoxic; hit rate 3.4% among 400,000; AID 1347076, 2019; further: potency means the concentration at half of the fitted maximal effect; nearly all actives have a fitted effect of over 60% in size
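Readout: CellTiter-Glo luminescence, 10 min after addition. Cells: KB-V1 MDR subline, 72 h at 37 degrees C with compound. Analysis: corrected, normalized data fitted to concentration-effect curves.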
KB-3-1 cytotox: qHTS assay for MDR1-selective chemotherapeutics: Primary screen using the parental adenocarcinoma cell KB-3-1; KB-3-1 viability, CellTiter-Glo ATP luminescence, 72 h; Potency, µM (series often up to 46.1 µM), usual class: cytotoxic; hit rate 1.4% among 400,000; AID 1347075, 2019; further: potency means the concentration at half of the fitted maximal effect; nearly all actives have a fitted effect of over 60% in size
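Cytotoxicity in the drug-sensitive parental line KB-3-1 was scored as loss of CellTiter-Glo luminescence following 72 h incubation with compound. Values come from curve fitting of normalized concentration-response data.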
IL1B secr inh: qHTS for Inhibitors of Inflammasome Signaling: IL-1-beta AlphaLISA Primary Screen. activity change, % at 57.5 µM. hit rate 4.7% among 360,000. THP-1 LPS/ATP IL-1B secretion, AlphaLISA, 16 h; hits give low values; in the data active means activity change below about -50%; inconclusive means mostly about -30% to -49%
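Secreted IL-1B measured by AlphaLISA bead assay after 16 h compound exposure of THP-1 cells; compounds (final up to 57.5 uM) added 1 h before LPS (250 ng/mL) and ATP (1.25 mM) stimulation; lower signal means less secretion.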
HT1080-NT tox: qHTS for induction of synthetic lethality in tumor cells producing 2HG: qHTS for the HT-1080-NT fibrosarcoma cell line | AID 686970, 2013 | HT-1080-NT fibrosarcoma viability, CellTiter-Glo ATP luminescence, 48 h | hit rate 1.6% among 360,000 | Potency, µM (top dose mostly 46.1 µM), inactives show at the highest dose activity, negative = less viability, usual class: cytotoxic;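 further: NT is the 2HG producing partner of a matched IDH1 knockdown line; potency means the concentration at half of the fitted maximal effect; 0% = DMSO-treated cells and -100% = media-only wells without cells; nearly all actives have a fitted effect of over 55% in size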
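Compounds were tested in concentration-response format on HT-1080-NT cells for 48 hours at 37 degrees C. Cell viability came from CellTiter-Glo luminescence; curves were classified by r2, response magnitude and activity.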
HT1080 IDH1KD tx: qHTS for induction of synthetic lethality in tumor cells producing 2HG: qHTS for the HT-1080-IDH1KD cell line; Potency, µM (titrated, usually from 46.1 µM), without a hit: at the highest dose activity, negative = toxicity, usual class: cytotoxic; hit rate 2% among 360,000; AID 686971, 2013; HT-1080 IDH1 knockdown viability, ATP luminescence, 48 h;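 further: potency means the concentration at half of the fitted maximal effect; 0% = DMSO wells and -100% = cell-free medium wells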
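% activity derives from luminescence (CellTiter-Glo), normalised to DMSO and no-cell wells. HT-1080-IDH1KD cells, 750/well, had 48 h compound exposure at 37 °C.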
* hit, by the source's call; i = inactive; ? = inconclusive; nt = not tested or not shown; [ ] = dose if it differs, or a comment. Unless noted, the call rests on the fitted dose curve; in most records, active means well fitted curve in the direction sought with a large enough effect; inconclusive means small, poorly fitted or top-dose-only effect, or another doubt; inactive means no such curve, though single readings can be large; an effect the other way counts as inactive or inconclusive. Unless noted, on the % scale 0 is the no-effect control and ±100 the full control effect.

SMILES	KB-V1 MDR tox	KB-3-1 cytotox	IL1B secr inh	HT1080-NT tox	HT1080 IDH1KD tx
CCOC(=O)N1C(=O)[C@@](c2ccc(Cl)cc2)(C(C)C)N1C(=O)OCC	?	i	-113*	?	?
CCCCCCCCN1C(=O)[C@H](CC(=O)NCC2CCCCC2)C[C@@]2(C(=O)OC)CC(C)(C)CC=C12	?	i	-6	-16%	0%
CC(Sc1nc(N)c2c3c(sc2n1)CSC(C)(C)C3)C(=O)Nc1ccccc1 (stereo not drawn)	21µM*	?	?	-17%	-15%
Oc1ccc(C[C@H]2CN([C@@H](Cc3ccccc3)CN3CCC[C@@H]3CN3C(=S)NC[C@@H]3Cc3ccccc3)C(=S)N2CC2CCCCC2)cc1	i	i	?	23µM*	?
COc1ccc(NC(=O)C(=O)NCC2CCCN2S(=O)(=O)c2ccc(C)cc2)cc1 (stereo not drawn)	0.23µM*	0.15µM*	58	0.21µM*	0.052µM*
O=C(CN1C(=O)c2cccc3cccc1c23)N1CCN(c2ccccc2)CC1	i	i	5	2%	?
CCOCN(C(=O)Cn1c(COC)nc2ccccc21)c1c(C)cccc1CC	i	i	-5	1%	-1%
COc1cc(OC)c2c(-c3cccc(-c4ccc(OC)c(F)c4)c3)cc(=O)oc2c1	i	0.92µM*	54	?	0.65µM*
O=C(/C=C/c1ccc(Cl)cc1)NC1CC2CCC1C2 (stereo not drawn)	i	i	-99*	-5%	-10%
Cc1sc2nc(C3CC3)nc(N3CCN(C(=O)c4ccc(F)cc4)CC3)c2c1C	i	i	-60*	?	?
O=C(c1ccc(S(=O)(=O)Nc2cccc(C(F)(F)F)c2)cc1)N1CCN(c2ccccc2O)CC1	21µM*	?	?	-16%	?
CN(C)CCN(C)Cc1ccccc1Sc1cccc2ccccc12	23µM*	?	-105*	?	?
COC(CNC(=O)CCc1c(C)nc2c(c(C)nn2-c2ccc(C)cc2)c1C)OC	i	i	-18	4%	5%
COc1cc(NC(=O)Cc2c(C(=O)O)c(C)cn2C)cc(OC)c1	?	i	nt	nt	nt
CCn1c(SCC(=O)Nc2cccc(C)c2)nc2nc3c(cc2c1=O)COC(C)(C)C3	?	i	-83*	15%	14%
CCN(CC)c1ccc(C=Nc2cc(C)ccc2C)c(O)c1	23µM*	?	-2	1%	-8%
Cc1ccccc1OCC(=O)NCC(C)NC(=O)COc1ccccc1C (stereo not drawn)	i	i	nt	nt	nt
Cc1cccc(CN2Cc3cccc4c3[C@H](C=CC4)CC2=O)c1	i	i	nt	nt	nt
CCn1c(C)nnc1SCC(=O)Nc1ccc(N2CCOCC2)cc1	i	i	106	-6%	-3%
CCOc1ccc2[nH]c3c(NCCC(C)C)ncnc3c2c1	i	?	-68*	?	?
O=C(CCn1cnc(-c2ccccc2)c1-c1ccccc1)N/N=C/c1ccc(O)cc1	i	?	32	?	?
Cc1ccc(-c2[nH]ncc2/C=N/n2c(COc3ccccc3C)nc3ccccc3c2=O)cc1	?	?	-99*	?	?
COc1ccc(C2CC(c3ccccc3)=NN2C(=O)COC(=O)C2(C)CC2(Cl)Cl)cc1 (stereo not drawn)	i	i	-68*	-24%	-24%
Cc1ccn2cc(-c3cccc(S(=O)(=O)N4CC(C)OC(C)C4)c3)nc2c1 (stereo not drawn)	i	?	-15	?	-3%
CCn1c(CCc2ccccc2)nnc1SCC(N)=O	i	i	1	0%	3%
SMILES	KB-V1 MDR tox	KB-3-1 cytotox	IL1B secr inh	HT1080-NT tox	HT1080 IDH1KD tx
CN1CCN(C(=O)c2ccc(CSc3ccc(Cl)cc3)cc2)CC1	7.3µM*	?	-62*	-1%	3%
O=C(NCCCN1CCOCC1)c1ccc2c(=O)n(Cc3cccc(Br)c3)c(=S)[nH]c2c1	i	i	-65*	?	?
CNS(=O)(=O)c1cc(-c2nnc(N3CCOCC3)c3ccccc23)ccc1C	i	i	16	7%	-1%
COc1cc(C)cc(C(=O)C=Cc2ccccc2)c1O	i	i	-59*	23µM*	?
CCC1CCCCN1C(=O)COC(=O)c1cc(=O)[nH]c2ccccc12 (stereo not drawn)	18µM*	i	3	-6%	1%
COc1ccc(/C=N/NC(=O)CCn2cnc(-c3ccccc3)c2-c2ccccc2)cc1	i	5.2µM*	0	3.3µM*	3.3µM*
CN(C)S(=O)(=O)c1ccc(NC(=O)c2cc(F)c(F)cc2Cl)cc1	23µM*	i	?	2%	-5%
CCN(CC)CCNC1=NCCn2c1cc1cc(OC)ccc12	i	i	-76*	?	?
CC(C)(C)OC(=O)C[C@@H]1C/C=C\C[C@@H](CC(=O)N[C@H](CO)Cc2ccccc2)C(=O)N2CCC[C@H]2COC1=O	i	i	-24	0%	1%
COc1ccc(Nc2c3c(nc4ccccc24)CCC3)cc1	21µM*	?	nt	23µM*	?
CC(Oc1ccc(Br)cc1)C(=O)Nc1ccc(S(=O)(=O)NC2=NCCCCC2)cc1 (stereo not drawn)	23µM*	i	2	-7%	0%
CCOc1ccc(C2c3c(-c4ccccc4O)n[nH]c3C(=O)N2Cc2ccncc2)cc1 (stereo not drawn)	i	?	nt	nt	nt
C#CCOCCOCCOCCNc1nc(N2CCN(C(=O)[C@H](CCC(=O)O)n3cc([C@@H](N)CCCCN)nn3)CC2)nc(N2CCN(C(=O)[C@H](CCCCN)n3cc([C@@H](N)CC(N)=O)nn3)CC2)n1	?	i	18	?	19%
CCCCn1nnnc1C1(C)CCC(=O)N1Cc1ccc(OC)cc1 (stereo not drawn)	i	i	40	18%	12%
COc1ccc(Nc2c3c(nc4ccccc24)CCCC3)cc1OC	?	?	-18	?	?
Cc1nc2ccc(NC(=O)c3nn(CC(C)C)c(=O)c4ccccc34)cc2s1	?	?	-85*	0%	-14%
CCOC(=O)Cn1nc(C)c(NC(=O)COc2ccc(Cl)cc2C)c1C	?	i	nt	nt	nt
Cc1c(Cl)c([N+](=O)[O-])nn1CCCC(=O)Nc1cc(Oc2ccccc2)cc([N+](=O)[O-])c1	?	i	21	-1%	0%
O=C(NNc1ncnc2c1cnn2-c1ccccc1)c1cccc(Cl)c1	i	i	nt	nt	nt
CC(C)C[C@H]1CN([C@@H](CC(C)C)CN2CCC[C@@H]2CN2C(=S)NC[C@@H]2Cc2ccc(O)cc2)C(=S)N1CC1CCCCC1	?	?	?	21µM*	15µM*
C1CCN(CCCNC2C3CC4CC(C3)CC2C4)C1 (stereo not drawn)	i	?	-7	-6%	-26%
COc1ccc(-c2noc(N3CCC(C(=O)N4CCN(c5ccccn5)CC4)CC3)n2)cc1	5.8µM*	i	?	-15%	-14%
O=c1[nH]cc(C(F)(F)F)cc1NS(=O)(=O)c1ccccc1[N+](=O)[O-]	i	i	15	7%	3%
CC(C)c1ccc(NC2CCCN(C(=O)CN3CCCC3=O)C2)cc1 (stereo not drawn)	?	i	1	-1%	7%
CN(C)c1ccc(/C=C/c2nc3ccccc3c(=O)n2CCO)cc1	i	i	-9	-25%	?
